Source: PubChem (National Center for Advancing Translational Sciences (NCATS))
Shown are actives, neighbours in structure and some others; about 19% of the full set was active somewhere.
Gal4-VP16 FLuc – inhibits Gal4-VP16 luciferase reporter, ROR gamma counter-screen. Drosophila S2 Gal4-VP16 UAS-luciferase, luminescence, 20 h. Potency, µM (highest dose often 53.6 µM), for the others: at the highest dose activity, negative = inhibition, actives largely listed as inhibitors. actives 3.5% (n = 310,000). AID 2546;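 further: Gal4-VP16 expression switched on by copper sulfate through the metallothionein promoter; nearly all actives have a fitted effect of over 50% in size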
TDP1 cell CPT – growth inhibition of DT40 Tdp1-/-;hTDP1 cells with camptothecin (screen for TDP1 inhibitors); chicken DT40 Tdp1-/-;hTDP1 cells + 20 nM CPT, ATP luminescence, 48 h; Potency, µM (top dose mostly 46.2 µM), inactives show at the highest dose activity change, negative = growth inhibition, actives largely listed as inhibitors; actives 12% (n = 420,000); AID 686979; further: nearly all actives have a fitted effect of over 55% in size
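Chicken DT40 Tdp1-/- cells stably complemented with human TDP1 were seeded at 400 cells/well in medium containing 20 nM camptothecin, exposed to pin-transferred compounds, and grown at 37 °C for at least 48 hr. Viability was read as ATP luminescence.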
TDP1 inh – blocks human tyrosyl-DNA phosphodiesterase 1 | Q9NUW8 | recombinant TDP1, AlphaScreen DNA substrate cleavage | Potency, µM (doses to about 130 µM), inactives show top-dose activity change, negative = inhibition, usual class: inhibitors | actives 0.28% (n = 350,000) | AID 485290; further: nearly all actives have a fitted effect of over 40% in size
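Compounds were preincubated with Tdp1 (1 nM final) for 15 min at room temperature before substrate (15 nM final) started a 5 min reaction; beads (10 ug/ml final) were then added for 10 min before AlphaScreen detection.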
RORg inh – ROR gamma (mouse) transcription inhibition. Drosophila S2 Gal4-RORgamma UAS-luciferase reporter, 20 h. AID 2551. Potency, µM (top dose mostly 53.6 µM), for inactives: top-dose activity change, negative = inhibition, hits mostly inhibitors. actives 5.4% (n = 310,000); further: nearly all actives have a fitted effect of over 60% in size
Target sequence (P51450 whole entry, looked up, the tested form may be a part): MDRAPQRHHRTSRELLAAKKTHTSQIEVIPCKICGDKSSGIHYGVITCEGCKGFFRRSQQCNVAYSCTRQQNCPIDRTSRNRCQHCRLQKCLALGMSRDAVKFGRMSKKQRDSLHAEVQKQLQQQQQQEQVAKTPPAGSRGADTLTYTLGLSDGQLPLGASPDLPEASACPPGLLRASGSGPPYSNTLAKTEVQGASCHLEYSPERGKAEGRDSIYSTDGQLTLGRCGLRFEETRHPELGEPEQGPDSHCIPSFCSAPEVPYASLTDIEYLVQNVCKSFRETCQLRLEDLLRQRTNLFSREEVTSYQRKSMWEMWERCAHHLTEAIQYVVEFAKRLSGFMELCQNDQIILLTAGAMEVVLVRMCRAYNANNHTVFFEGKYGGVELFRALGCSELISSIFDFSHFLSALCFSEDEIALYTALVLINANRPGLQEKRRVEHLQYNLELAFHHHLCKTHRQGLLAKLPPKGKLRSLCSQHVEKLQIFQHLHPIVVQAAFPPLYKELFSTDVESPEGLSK
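Compounds are pin-transferred onto Drosophila Schneider cells expressing a copper-inducible Gal4–ROR gamma transactivation domain fusion. After 1 hr, copper sulfate is added to 700 uM final; luciferase is read 20 hr later.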
TDP1 cell noCPT – qHTS for Inhibitors of human tyrosyl-DNA phosphodiesterase 1 (TDP1): qHTS in cells in absence of CPT; AID 686978, 2013; actives 15% (n = 420,000); Potency, µM (series often up to 46.2 µM), for inactives: at the top dose activity change, negative = growth inhibition, actives largely listed as inhibitors; DT40 Tdp1-/- hTDP1 cells, no CPT, ATP luminescence, 48 h; further: nearly all actives have a fitted effect of over 55% in size
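Chicken DT40 Tdp1-/- cells complemented with human TDP1, screened without camptothecin (DMSO vehicle only), 400 cells/well. Compounds pin-transferred, cells incubated at 37 °C for at least 48 hr. Growth read as ATP-dependent luminescence (CellTiter-Glo, 30 min at RT).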
* hit, by the source's call; u = inconclusive; x = not tested or not shown; [ ] = another dose, or the depositor's remark. The call rests on the fitted dose curve; in most records, active means well fitted curve in the direction sought with a large enough effect; inconclusive means small, poorly fitted or top-dose-only effect, or another doubt; inactive means no such curve, though single readings can be large; an effect the other way counts as inactive or inconclusive. On the % scale 0 is the no-effect control and ±100 the full control effect; potency means the concentration at half of the fitted maximal effect.

SMILES | Gal4-VP16 FLuc | TDP1 cell CPT | TDP1 inh | RORg inh | TDP1 cell noCPT
O=C(NNc1ccccc1)c1ccccc1 | x | -24.0% | x | x | -15.2%
O=C(CSc1nnc2ccc(-c3ccccc3)nn12)NCC1CCCO1 (stereo not given) | -11.4% | -0.5% | 1.2% | -0.2% | 16.6%
CCOc1ccc2nc(NC(=O)c3cnccn3)sc2c1 | u | 23.1µM* | 7.3% | 1.58µM* | 23.1µM*
Cn1cnnc1Sc1cc(N2CCN(S(=O)(=O)c3ccc(Cl)c(Cl)c3)CC2)ccc1[N+](=O)[O-] | 27.1% | u | 0.0% | -2.3% | 14.6µM*
O=S(=O)(c1ccccc1)N1CCN(C(=S)NCCCN2CCOCC2)CC1 | -4.3% | 10.0% | 5.5% | 6.7% | -17.8%
Cc1ccc2nc(NC(=O)c3cccc(-c4cc5ccccc5oc4=O)c3)sc2c1 | -7.7% | 14.6µM* | -4.0% | u | 23.1µM*
Cc1cc(OCCOCCNCc2ccccc2)ccc1C(C)C | -4.3% | 18.4µM* | x | -16.9%[1.91 µM] | 11.6µM*
O=C(CSc1ncc(-c2ccc(F)cc2)n1Cc1ccco1)Nc1ccc2c(c1)OCO2 | 17.6% | 29.1µM* | 9.2% | 19.5% | u
CCOc1ccc(CN=C(N)N=C(N)N)cc1Cl | -2.2% | 11.6µM* | 7.1% | 1.9% | 5.8µM*
CC(=O)c1cc(C#N)c(SCc2ccncc2)nc1C | 6.0% | u | -2.9% | 12.0% | u
CCOC(=O)c1cc(C)n(CC2CCC(C(=O)Nc3ccc(OCC)cc3)CC2)c1C (stereo not given) | x | 16.4µM* | 2.8% | x | 20.6µM*
O=C(NCC1CC1)c1ccc(Nc2nc3ccc(Br)cc3[nH]2)cc1 | 3.6% | u | 10.7% | 7.5% | u
CC(O)(c1cccc(F)c1)c1nc(-c2cccc(C(=O)O)c2)cs1 (stereo not given) | x | -1.0% | x | x | -1.4%
CCCCN1C(=O)C(CC(=O)NCc2cccc3ccccc23)CC(C(=O)N2CCOCC2)=C1C (stereo not given) | x | 10.0% | x | x | 7.3%
Cc1ccc(Nc2nc(N)nc(CSc3nnc(-c4ccncc4)o3)n2)cc1 | 3.4% | -28.5% | 4.4% | 24.1% | -13.6%
O=c1c(-c2n[nH]c(=S)n2-c2ccccc2)cccn1Cc1cccc(Cl)c1 | -9.0% | 2.1% | 2.9% | 12.6µM* | -2.6%
O=C(NC1(C(F)(F)F)C(=O)Nc2c1c(=O)[nH]c(=O)n2CCc1ccccc1)c1ccc(Cl)cc1Cl (stereo not given) | x | x | -1.9% | x | x
O=C(N/N=C/c1cccc(Oc2ccccc2)c1)c1ccc(O)cc1O | 2.24µM* | 3.1% | 4.4%[56.1 µM] | 0.631µM* | 4.6%
S=c1[nH]nc(COc2ccc(Cl)cc2)n1-c1ccccc1 | 3.16µM* | -27.2% | x | 3.98µM* | u
S=c1[nH]nc(COc2ccccc2)n1Cc1ccccc1 | 6.31µM* | u | -2.6% | 1.58µM* | u
COC(=O)c1ccc(NS(=O)(=O)c2ccc3[nH]c4c(c3c2)CCCC4)cc1 | x | u | 11.2% | x | 6.51µM*
O=C(NCc1cccc(F)c1)c1cccc2c1C(=O)c1ccc(N3CCCC3)cc1S2(=O)=O | x | u | 0.7% | x | 11.6µM*
Cc1ccc(S(=O)(=O)N2CCC(C(N)=O)CC2)cc1C(=O)NC1CCCCC1 | x | 33.8% | -7.7% | x | u
Cc1ccc(Nc2nc(-c3ccccc3)cs2)nc1 | u | -16.7% | x | u | u
CCN(c1ccc(NC(=O)COC(=O)/C=C/c2ccco2)cc1)C(C)C | x | 25.9µM* | 6.3% | x | 18.4µM*
SMILES | Gal4-VP16 FLuc | TDP1 cell CPT | TDP1 inh | RORg inh | TDP1 cell noCPT
CCc1c(C)nc2[nH]nc(-c3ccccc3)n2c1=O | -3.4% | u | 6.9% | 59.4% | u
CC(OC(=O)c1cc(=O)[nH]c2ccccc12)C(=O)Nc1ccc(Cl)cn1 (stereo not given) | x | 2.4% | 0.1% | x | -7.7%
O=C(CSc1nnc(-c2cccs2)n1Cc1ccco1)Nc1ccc2c(c1)OCO2 | -16.6% | -9.5% | 8.8% | 12.2% | -22.8%
C=C(C)CSc1nc2sc3c(c2c(=O)n1-c1ccccc1)CCN(C)C3 | 6.2% | u | x | -1.0% | 29.1µM*
Cc1ccc(C)c(NCC(=O)NNC(=S)Nc2ccccc2)c1 | u | 12.3% | 8.2% | u | 17.1%
COC(CNC(=O)c1cnn2c(C)c(Cc3ccccc3)c(C)nc12)OC | 2.3% | u | 4.9% | 26.0% | 16.4µM*
CC(C)Cn1c(/C=C/c2ccco2)nc2ccccc21 | u | u | 8.1% | 11.2µM* | u
Nc1[nH]c(C(=O)c2ccc(Br)cc2)c(-c2ccc(Br)cc2)c1C(=O)NCCc1c[nH]c2ccccc12 | x | u | x | x | 18.4µM*
CCc1nnc(NC(=O)CSc2nnc(COc3ccccc3C)o2)s1 | u | -18.8% | 1.9% | 11.2µM* | -26.0%
COC(=O)c1ccsc1NC(=O)c1ccc2c(c1)OCCO2 | -5.0% | -16.2% | x | 4.4% | u
CCN(C(=O)CSc1nnc(-c2ccco2)n1C)c1c(N)n(Cc2ccccc2)c(=O)[nH]c1=O | x | -24.5% | 0.1% | x | -5.0%
CSc1nccc(-c2nn(-c3ccc(C)cc3)ccc2=O)n1 | 4.0% | 7.31µM* | 4.6% | 5.9% | 5.8µM*
CC1=NN(c2ccc([N+](=O)[O-])cc2)C(=O)C1 | x | -7.6% | x | x | -11.3%
Cc1ccccc1-c1cc(C(=O)NCc2ccc3c(c2)OCO3)n(CC2CC(c3cccnc3)=NO2)n1 (stereo not given) | x | u | 2.5% | x | u
CCCCN1C(=O)C2NN=C(C(=O)OCC)C2C1=O (stereo not given) | 1.2% | 7.5% | 5.0% | 4.7% | 1.5%
Cc1cc(C=O)c(C)n1-c1ccc(N2CCOCC2)cc1 | -12.8% | u | 2.5%[56.1 µM] | 11.7% | u
O=C(N/N=C/c1ccncc1)C1C2CCCCCCC21 (stereo not given) | 10.1% | -17.4% | 0.0% | -3.0% | u
CCOCCn1c(CN2CCc3ccccc3C2)nc2c1c(=O)n(C)c(=O)n2C | 1.5% | 23.1µM* | 2.5% | 4.0% | 10.3µM*
CCCCCC1(C)NC(=S)N(c2ccccc2)N1 (stereo not given) | u | 11.8% | 8.6% | u | -8.7%
Cc1cc(Br)cc(C)c1NC(=O)c1ccccc1[N+](=O)[O-] | 3.2% | 9.8% | 5.5% | -0.8% | 0.0%
CC(=O)OCC1(C)CN(c2ccccc2)N(C(C)=O)C1=O (stereo not given) | -6.4% | u | 0.0% | 14.4% | 20.6µM*
Cc1cc(C(=O)COC(=O)CNC(=O)c2ccc(Cl)c(Cl)c2)c(C)n1Cc1ccco1 | 1.1% | 0.5% | 0.0% | 28.1% | -10.7%
CC1CCN(C(=O)c2ccccc2NC(=O)c2nsc3ccccc23)CC1 | x | -19.8% | 2.7% | x | -24.1%
COc1cc(/C=N/NC(N)=O)c(Br)cc1OCC(=O)Nc1ccccc1C | -2.7% | u | 4.0% | -19.3% | u
